Assay results: PubChem BioAssay AID1159580 (chemical genetic matrix, 2015)
Screen size: about 5,500 compounds; about 2,000 (36%) were called active. Roughly 18% stayed inconclusive and do not appear here. Cut-off read from the data, not from the text of the source: active = normalized growth mostly below about 0.91 (no sharp cut-off); inconclusive = no clear call, values can overlap the other calls; inactive = mostly above about 0.92. This is one part of the list.

Test: chemical genetic growth profiling, strain panel (AID 1159580);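 note: tested at 20 µM; growth read once vehicle control cultures reached saturation at 30 °C; 1 = growth at the plate median or of vehicle wells; lower values mean less growth of the strain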
Settings: S. cerevisiae deletion strains, growth OD

Measured: normalized growth

CN[C@H]1C[C@@H](N)[C@H](O)[C@@H](O[C@@H]2O[C@H](CO)[C@@H]3OC4(O[C@@H]3[C@@H]2O)O[C@H](C(N)CO)[C@H](O)[C@H](O)[C@H]4O)[C@@H]1O (stereo partly drawn)
inactive: locus YHR030C, strain SLT2, active compounds read low 1.05 | locus YHR079C, strain IRE1, active compounds read low 1.05 | locus YJL095W, strain BCK1, active compounds read low 1.05 | locus YJR066W, strain TOR1, active compounds read low 0.982 | locus YLR113W, strain HOG1, active compounds read low 1.02 | locus YNL183C, strain NPR1, active compounds read low 0.969 | locus YOR231W, strain MKK1, active compounds read low 1.03 | locus YPL256C, strain CLN2, active compounds read low 1.03
